According to the supplement of paper PMC11732987, “Enantioselective OTUD7B fragment discovery through chemoproteomics screening and high-throughput optimisation” (Communications Chemistry, 2025):

What was measured:
Experiment in all cases: log2 ratio of Biotin-Ahx-Ub-VS probe labelling (fragment/DMSO); higher = less target engagement (more negative = stronger competition), active = hit call of the paper (q ≤ 0.05, log2 ratio ≤ -1)
Settings in all cases: compound concentration: 200 uM; treatment time: 3 h
[1] = target: T1, ALG13 (UniProt Q9NP73)
T1 sequence (whole entry): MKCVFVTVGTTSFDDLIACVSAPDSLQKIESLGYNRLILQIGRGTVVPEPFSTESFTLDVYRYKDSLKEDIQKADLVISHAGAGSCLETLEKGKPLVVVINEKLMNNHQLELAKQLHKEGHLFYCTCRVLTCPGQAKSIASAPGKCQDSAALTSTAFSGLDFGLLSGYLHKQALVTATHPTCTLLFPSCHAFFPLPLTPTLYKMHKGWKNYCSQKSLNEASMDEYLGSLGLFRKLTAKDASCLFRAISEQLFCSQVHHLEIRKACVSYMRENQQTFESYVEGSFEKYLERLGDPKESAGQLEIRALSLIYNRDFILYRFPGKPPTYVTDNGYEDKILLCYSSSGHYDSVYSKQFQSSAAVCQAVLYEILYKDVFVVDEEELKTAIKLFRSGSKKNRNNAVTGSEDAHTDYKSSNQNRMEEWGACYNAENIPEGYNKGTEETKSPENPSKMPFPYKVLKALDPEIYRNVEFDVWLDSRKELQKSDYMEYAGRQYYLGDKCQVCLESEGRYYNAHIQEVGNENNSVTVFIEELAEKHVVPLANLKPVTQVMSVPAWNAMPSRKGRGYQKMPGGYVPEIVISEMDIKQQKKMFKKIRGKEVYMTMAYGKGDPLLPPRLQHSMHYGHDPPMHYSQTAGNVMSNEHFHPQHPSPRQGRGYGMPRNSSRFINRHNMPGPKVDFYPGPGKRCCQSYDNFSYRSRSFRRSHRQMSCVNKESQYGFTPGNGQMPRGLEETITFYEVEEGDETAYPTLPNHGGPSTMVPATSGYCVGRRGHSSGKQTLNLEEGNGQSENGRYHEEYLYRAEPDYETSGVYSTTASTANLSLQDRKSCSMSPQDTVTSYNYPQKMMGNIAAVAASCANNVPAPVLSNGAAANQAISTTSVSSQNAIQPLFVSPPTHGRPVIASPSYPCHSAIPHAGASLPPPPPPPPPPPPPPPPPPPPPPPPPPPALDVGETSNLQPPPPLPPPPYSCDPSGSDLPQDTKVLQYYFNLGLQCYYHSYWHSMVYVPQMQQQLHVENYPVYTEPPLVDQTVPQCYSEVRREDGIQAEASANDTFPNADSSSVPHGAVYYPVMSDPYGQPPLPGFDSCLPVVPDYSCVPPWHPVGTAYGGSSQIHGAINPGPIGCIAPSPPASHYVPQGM
How it was run: (§1)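 HEK293T lysate (495 µg per sample, in Tris/CHAPS/IGEPAL buffer with protease inhibitors) was exposed in triplicate for 3 h to fragment at 200 µM or to vehicle, then to Biotin-Ahx-Ub-VS at 0.5 µM final for 1 h. Labelled DUBs were enriched on NeutrAvidin, digested with LysC and trypsin, and analysed by diaPASEF LC-MS/MS. Spectronaut label-free quantities were normalised to the global median, and values are average log2 ratios of fragment over vehicle from an unpaired t-test. Only proteins with ≥2 unique peptides were used.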

[2] = target: ATXN3 (UniProt P54252)
How it was run: as §1

[3] = target: T2, BAP1 (UniProt Q92560)
T2 sequence (whole entry): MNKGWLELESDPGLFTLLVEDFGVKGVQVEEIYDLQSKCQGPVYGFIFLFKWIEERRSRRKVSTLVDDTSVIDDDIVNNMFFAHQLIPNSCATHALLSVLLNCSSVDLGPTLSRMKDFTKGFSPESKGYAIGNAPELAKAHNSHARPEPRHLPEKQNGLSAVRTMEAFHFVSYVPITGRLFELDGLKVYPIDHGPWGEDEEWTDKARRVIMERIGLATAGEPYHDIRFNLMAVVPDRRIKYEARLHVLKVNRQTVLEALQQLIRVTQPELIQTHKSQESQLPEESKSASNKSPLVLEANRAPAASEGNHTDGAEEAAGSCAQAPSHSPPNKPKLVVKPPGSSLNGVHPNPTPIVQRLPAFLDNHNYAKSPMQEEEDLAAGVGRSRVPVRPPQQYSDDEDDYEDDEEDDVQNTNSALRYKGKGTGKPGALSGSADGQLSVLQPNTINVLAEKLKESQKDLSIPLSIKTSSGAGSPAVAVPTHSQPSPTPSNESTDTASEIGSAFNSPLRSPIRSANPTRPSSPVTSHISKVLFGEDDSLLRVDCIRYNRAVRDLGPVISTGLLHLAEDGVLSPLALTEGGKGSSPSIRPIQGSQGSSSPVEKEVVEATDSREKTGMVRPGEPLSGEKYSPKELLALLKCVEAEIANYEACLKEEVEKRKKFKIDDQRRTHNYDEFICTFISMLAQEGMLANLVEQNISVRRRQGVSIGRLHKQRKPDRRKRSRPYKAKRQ
How it was run: as §1

[4] = target: EIF3F (UniProt O00303)
How it was run: as §1

[5] = target: EIF3H (UniProt O15372)
How it was run: as §1

[6] = target: T3, FAM105A (UniProt Q9NUU6)
T3 sequence (whole entry): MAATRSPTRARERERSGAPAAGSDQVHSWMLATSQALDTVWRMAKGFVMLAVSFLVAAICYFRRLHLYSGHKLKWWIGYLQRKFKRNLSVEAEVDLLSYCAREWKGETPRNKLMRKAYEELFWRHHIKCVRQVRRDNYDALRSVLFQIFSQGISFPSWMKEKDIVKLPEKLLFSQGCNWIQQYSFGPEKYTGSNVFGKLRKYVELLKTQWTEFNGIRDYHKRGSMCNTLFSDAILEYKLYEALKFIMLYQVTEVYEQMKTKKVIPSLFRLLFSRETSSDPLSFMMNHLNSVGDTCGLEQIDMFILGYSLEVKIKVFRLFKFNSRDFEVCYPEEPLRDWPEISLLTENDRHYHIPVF
How it was run: as §1

[7] = target: OTUB1 (UniProt Q96FW1)
How it was run: as §1

[8] = target: T4, OTUD4 (UniProt Q01804)
T4 sequence (whole entry): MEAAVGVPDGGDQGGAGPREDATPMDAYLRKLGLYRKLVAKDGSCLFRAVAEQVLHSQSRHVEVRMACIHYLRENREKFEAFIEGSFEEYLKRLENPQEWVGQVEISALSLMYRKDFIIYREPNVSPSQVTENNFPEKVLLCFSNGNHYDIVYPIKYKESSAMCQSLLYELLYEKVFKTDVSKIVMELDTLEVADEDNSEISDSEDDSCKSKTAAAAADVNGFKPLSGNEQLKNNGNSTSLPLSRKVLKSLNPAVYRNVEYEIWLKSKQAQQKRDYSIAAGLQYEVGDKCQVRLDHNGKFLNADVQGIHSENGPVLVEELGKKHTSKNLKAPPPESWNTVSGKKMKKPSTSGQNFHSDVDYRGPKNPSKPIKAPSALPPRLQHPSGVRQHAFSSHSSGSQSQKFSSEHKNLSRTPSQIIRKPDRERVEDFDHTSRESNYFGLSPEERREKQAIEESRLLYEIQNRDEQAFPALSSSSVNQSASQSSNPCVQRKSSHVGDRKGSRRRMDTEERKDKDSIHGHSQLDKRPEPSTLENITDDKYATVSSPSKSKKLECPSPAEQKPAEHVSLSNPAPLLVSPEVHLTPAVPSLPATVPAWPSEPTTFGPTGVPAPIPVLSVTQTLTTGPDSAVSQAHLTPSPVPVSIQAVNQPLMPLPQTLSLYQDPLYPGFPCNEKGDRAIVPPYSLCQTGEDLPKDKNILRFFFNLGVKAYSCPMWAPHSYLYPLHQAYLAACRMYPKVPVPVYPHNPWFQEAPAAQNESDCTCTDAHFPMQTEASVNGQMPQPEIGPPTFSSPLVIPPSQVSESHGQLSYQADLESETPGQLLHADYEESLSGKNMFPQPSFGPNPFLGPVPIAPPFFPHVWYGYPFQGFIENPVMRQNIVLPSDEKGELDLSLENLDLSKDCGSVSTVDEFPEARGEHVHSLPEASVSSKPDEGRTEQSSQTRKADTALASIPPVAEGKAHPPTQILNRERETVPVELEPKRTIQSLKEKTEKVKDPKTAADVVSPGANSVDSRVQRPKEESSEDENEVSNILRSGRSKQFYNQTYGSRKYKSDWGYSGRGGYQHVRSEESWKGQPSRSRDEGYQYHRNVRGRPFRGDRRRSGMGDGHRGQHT
How it was run: as §1

[9] = target: T5, OTUD5 (UniProt Q96G74)
T5 sequence (whole entry): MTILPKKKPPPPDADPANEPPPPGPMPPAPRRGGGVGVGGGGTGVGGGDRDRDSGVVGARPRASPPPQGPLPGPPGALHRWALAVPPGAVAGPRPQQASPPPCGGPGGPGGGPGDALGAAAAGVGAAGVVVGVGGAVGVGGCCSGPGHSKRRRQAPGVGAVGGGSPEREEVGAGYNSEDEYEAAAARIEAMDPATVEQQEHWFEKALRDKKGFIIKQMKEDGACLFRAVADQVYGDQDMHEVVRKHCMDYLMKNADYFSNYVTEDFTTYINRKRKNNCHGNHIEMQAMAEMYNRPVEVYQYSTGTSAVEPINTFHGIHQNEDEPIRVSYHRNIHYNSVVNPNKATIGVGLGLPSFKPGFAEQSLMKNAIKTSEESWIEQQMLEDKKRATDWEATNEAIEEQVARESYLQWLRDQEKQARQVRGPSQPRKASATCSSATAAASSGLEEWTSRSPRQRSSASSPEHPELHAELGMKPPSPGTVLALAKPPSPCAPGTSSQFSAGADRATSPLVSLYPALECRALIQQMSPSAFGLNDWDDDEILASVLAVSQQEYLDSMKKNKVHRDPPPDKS
How it was run: as §1

Measured: log2 ratio of Biotin-Ahx-Ub-VS probe labelling

EIF3H, sequence (O15372 whole entry): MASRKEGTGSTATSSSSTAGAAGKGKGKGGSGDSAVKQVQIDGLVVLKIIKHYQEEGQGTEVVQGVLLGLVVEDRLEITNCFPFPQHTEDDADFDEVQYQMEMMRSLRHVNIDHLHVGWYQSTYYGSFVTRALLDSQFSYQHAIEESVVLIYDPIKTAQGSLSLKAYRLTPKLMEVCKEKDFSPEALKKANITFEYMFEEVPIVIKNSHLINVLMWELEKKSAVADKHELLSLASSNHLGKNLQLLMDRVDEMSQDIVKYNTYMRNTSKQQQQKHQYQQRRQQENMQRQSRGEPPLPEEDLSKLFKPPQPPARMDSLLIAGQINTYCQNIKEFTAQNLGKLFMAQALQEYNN
OTUB1, sequence (Q96FW1 whole entry): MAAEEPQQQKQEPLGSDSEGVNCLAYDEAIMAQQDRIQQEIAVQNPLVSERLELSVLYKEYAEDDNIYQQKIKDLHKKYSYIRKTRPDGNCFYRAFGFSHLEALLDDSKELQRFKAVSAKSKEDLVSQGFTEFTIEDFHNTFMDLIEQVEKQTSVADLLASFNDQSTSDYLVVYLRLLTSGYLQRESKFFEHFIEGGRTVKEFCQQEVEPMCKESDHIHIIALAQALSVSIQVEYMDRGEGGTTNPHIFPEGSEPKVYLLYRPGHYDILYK
EIF3F, sequence (O00303 whole entry): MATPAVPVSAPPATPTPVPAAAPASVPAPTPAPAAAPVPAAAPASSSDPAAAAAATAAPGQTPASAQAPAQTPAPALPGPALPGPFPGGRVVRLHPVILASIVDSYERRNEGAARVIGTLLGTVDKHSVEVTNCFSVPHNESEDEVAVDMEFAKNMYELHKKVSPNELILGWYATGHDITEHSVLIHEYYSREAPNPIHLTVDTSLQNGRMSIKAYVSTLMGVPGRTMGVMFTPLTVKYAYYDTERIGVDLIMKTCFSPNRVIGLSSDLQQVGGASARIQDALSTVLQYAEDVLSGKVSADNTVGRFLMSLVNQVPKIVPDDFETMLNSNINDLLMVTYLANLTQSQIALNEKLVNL
ATXN3, sequence (P54252 whole entry): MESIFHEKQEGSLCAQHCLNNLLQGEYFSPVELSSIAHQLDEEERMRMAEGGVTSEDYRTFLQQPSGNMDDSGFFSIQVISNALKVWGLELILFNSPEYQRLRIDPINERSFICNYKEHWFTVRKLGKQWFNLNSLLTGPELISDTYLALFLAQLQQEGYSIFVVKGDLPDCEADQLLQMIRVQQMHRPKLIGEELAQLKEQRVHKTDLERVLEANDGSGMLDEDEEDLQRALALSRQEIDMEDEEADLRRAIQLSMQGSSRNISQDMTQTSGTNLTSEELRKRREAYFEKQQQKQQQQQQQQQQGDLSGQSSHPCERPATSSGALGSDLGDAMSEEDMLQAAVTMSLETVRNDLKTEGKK

COCC1C=CCCN1C(=O)CCl (centres undefined)
inactive: [1] 0.0362 | [2] -0.232 | [3] -0.527 | [4] -0.011 | [5] 0.276 | [6] 0.371 | [7] 0.0515 | [8] -0.452 | [9] -0.298
